# Laboratory results taken from the supplement of paper PMC6555819.
# Assays:
# Assay in all cases: PBM binding z-score (relative to random genomic background probes); higher = stronger binding; sequences stand for … in GC…GCGATTGACAGCGTAGAATGAAGG
# [1] = system: FXR:RXRa (NR concentration 270 nM, RXRa partner concentration 90 nM)
# Procedure, shortened: (§1)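 Custom Agilent 4×180K protein-binding microarrays carried double-stranded probes, each with a 34-nt variable region. These regions held direct-repeat seeds, single-nucleotide variants, half-site ablations and random human genomic background sequences. Ligand-free nuclear receptor dimers were incubated on the arrays for 1 h, antibodies against each partner (one per run) detected binding, and scanned fluorescence was regression-normalized. Binding z-scores take the random background probes as reference.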
# [2] = system: LXRa:RXRa (NR concentration 270 nM, RXRa partner concentration 90 nM)
# Procedure, shortened: as §1
# [3] = system: LXRa homodimer (NR concentration 270 nM)
# Procedure, shortened: as §1
# [4] = system: LXRb:RXRa (NR concentration 270 nM, RXRa partner concentration 90 nM)
# Procedure, shortened: as §1
# [5] = system: LXRb homodimer (NR concentration 270 nM)
# Procedure, shortened: as §1
# [6] = system: PPARa:RXRa (NR concentration 270 nM, RXRa partner concentration 90 nM)
# Procedure, shortened: as §1
# [7] = system: PPARg:RXRa (NR concentration 180 nM, RXRa partner concentration 90 nM)
# Procedure, shortened: as §1
# [8] = system: PPARg:RXRa 270nM:90nM, anti-RXR (NR concentration 270 nM, RXRa partner concentration 90 nM)
# Procedure, shortened: as §1
# [9] = system: PPARg:RXRa 30nM:10nM, anti-RXR (NR concentration 30 nM, RXRa partner concentration 10 nM)
# Procedure, shortened: as §1
# [10] = system: PPARg:RXRa 90nM:30nM, anti-RXR (NR concentration 90 nM, RXRa partner concentration 30 nM)
# Procedure, shortened: as §1
# [11] = system: PPARg:RXRa DBDmut IVT, anti-RXR (DBD mutation: RXRa K156A/R161A, NR concentration 270 nM, RXRa partner concentration 90 nM)
# Procedure, shortened: as §1
# [12] = system: PPARg:RXRa IVT, anti-PPARg (NR concentration 270 nM, RXRa partner concentration 90 nM)
# Procedure, shortened: as §1
# [13] = system: PPARg DBDmut:RXRa IVT, anti-PPARg (DBD mutation: PPARg1 K132A/R137A, NR concentration 270 nM, RXRa partner concentration 90 nM)
# Procedure, shortened: as §1
# [14] = system: PPARg DBDmut IVT, anti-PPARg (DBD mutation: PPARg1 K132A/R137A, NR concentration 270 nM)
# Procedure, shortened: as §1
# [15] = system: PPARg homodimer (NR concentration 180 nM)
# Procedure, shortened: as §1
# [16] = system: PXR:RXRa (NR concentration 270 nM, RXRa partner concentration 90 nM)
# Procedure, shortened: as §1
# [17] = system: PXR homodimer (NR concentration 270 nM)
# Procedure, shortened: as §1
# [18] = system: RARa:RXR (NR concentration 270 nM, RXRa partner concentration 90 nM)
# Procedure, shortened: as §1
# [19] = system: RARa homodimer (NR concentration 270 nM)
# Procedure, shortened: as §1
# [20] = system: RARb:RXRa (NR concentration 270 nM, RXRa partner concentration 90 nM)
# Procedure, shortened: as §1
Sequence,PBM binding z-score [1],PBM binding z-score [2],PBM binding z-score [3],PBM binding z-score [4],PBM binding z-score [5],PBM binding z-score [6],PBM binding z-score [7],PBM binding z-score [8],PBM binding z-score [9],PBM binding z-score [10],PBM binding z-score [11],PBM binding z-score [12],PBM binding z-score [13],PBM binding z-score [14],PBM binding z-score [15],PBM binding z-score [16],PBM binding z-score [17],PBM binding z-score [18],PBM binding z-score [19],PBM binding z-score [20]
CTACCGAGGTGAACAAGGTCGTTGATTACTATTC,1.49,1.66,0.107,2.37,-0.186,3.16,1.79,1.8,0.0798,0.754,2.91,3.47,0.523,0.329,0.965,3.25,1.95,2.62,-0.15,2.19
GGAACGAGGACATTCGAGTTGATAGCATGGCGAT,0.116,-0.183,-0.644,-0.72,-0.703,-0.304,0.664,-0.0182,-0.118,-0.155,0.421,0.192,-0.159,-0.578,-0.204,0.468,0.409,0.177,-0.136,0.344
CCTACTGGGCCAAGGGCATTGATCAGTCAAAGCA,-0.551,-0.572,-0.484,-0.601,-1.35,1.1,2.48,3.44,1,2.55,2.73,3.65,-0.869,-1.53,0.181,-0.452,-0.173,-0.637,-1.18,0.896
CCTCGGAGGACAACAGGAGGTCAGATCTGCCAGA,1.11,2.26,2.76,1.83,-0.568,1.91,0.67,0.241,-0.484,-0.22,0.382,0.149,-0.732,-1.41,1.21,2.05,0.364,2.18,0.26,2.81
GATGCAGGGTCAAGGCCAGAGTACGCGTATTGAT,6.64,3.82,-0.363,3.54,-0.254,5.74,5.22,4.93,1.79,3.61,1.47,3.42,-0.201,-0.81,1.2,3.59,0.224,3.86,0.306,4.54
CCGACTGGGGCAAGGGTACCATAACGCACAGCCA,-0.555,-0.391,-0.264,-0.192,-1.39,1.5,4.24,4.92,2.6,4.6,2.26,3.6,0.123,-0.113,0.601,-0.478,-0.439,-0.197,-0.395,0.933
GCCTATAGGTAATACAAGGTGAAAGTCCGATTGT,2.26,2.68,-0.0258,0.783,-0.465,1.28,0.667,0.826,0.0563,0.57,1.99,1.53,0.858,0.233,0.234,0.642,0.00334,0.994,-0.186,0.666
CGTCCAAGGTCAGCAGGGCAGTGAAAGCGACGTG,5.27,3.24,-0.203,2.34,-0.623,4.47,3.08,3.74,0.535,2.52,2.44,3.13,-0.138,-1.04,1.69,2.25,0.00417,3.12,0.417,5.17
GGTATTAGTTGAAAGGGCAACCGAATGATTCTCG,1.14,1.49,1.06,1.41,0.907,2.66,3.26,5.07,3.13,4.79,0.803,1.67,1.15,0.67,2.69,1.23,1.44,1.88,2.51,2.42
GATACAGGGTCAGCTAAAGGCCAGAGTATGGAAA,4.35,2.74,-0.339,2.43,-0.758,4.67,4.07,3.58,0.882,2.24,1.25,2.78,0.576,-0.417,2.2,2.68,-0.205,4.25,0.412,4.26
GCGACTGGGGCTAAGCAGGTTACCATAAGGTTGG,-0.407,-0.415,-0.836,-0.00625,-0.83,0.342,0.147,-0.288,-0.707,-0.68,0.815,0.343,-0.64,-1.34,-0.237,-0.0501,-0.222,0.266,-0.85,0.544
CCTAGCAAGCCAGGGTCACTCAAGCATTTCGCTT,2.31,1.92,-0.142,2.16,-1.12,3.13,0.169,1.09,-0.503,0.224,-0.127,0.222,-0.962,-1.46,0.888,2.78,0.054,3.42,-0.000742,2.41
CCTACTGTGCCACGAAAGGTCATTGATTCAGTGA,3.98,5.43,5.47,4.73,1.31,4.62,3.72,4.36,2,3.59,5.18,4.39,0.906,0.678,3.62,5.32,1.94,5.05,1.63,3.96
ATCGACAGGTCGACGAGGTGAGTATACACCGTTT,0.539,0.314,-0.541,0.288,-0.436,1.42,1.11,0.392,0.0912,-0.0285,-0.262,0.929,0.221,0.384,0.58,0.461,-0.437,1.54,0.5,1.53
